# Source: PubChem
# An excerpt weighted towards active compounds, which were near 9.3% of everything screened.
# SMN2 splice up – increases expression of the SMN2 splice variant | Potency, µM (highest dose often 46.1 µM), for the others: at the highest dose activity change, positive = activation, usual class: activators | AID 1458 | HEK293 SMN2-luciferase splicing reporter, luminescence, 30-36 h | 210,000 compounds, 2.8% hits; further: % of control where 0% means no effect; nearly all actives have a fitted effect of over 55% in size
#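 HEK293 cells carry an SMN2 […]–luciferase reporter in which exon 7 inclusion puts luciferase in frame. Cells were plated 10-12 h before compound addition, then incubated 30-36 h at 37C. ONE-Glo luminescence was read; sodium butyrate at 4.5 mM final served as control.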
# ELG1 repair inh – inhibitors of ELG1-dependent DNA repair in HEK293T cells; 330,000 compounds, 2.3% hits; HEK293T ELG1-luciferase reporter, luminescence, 16 h; DNA damage induced by 5-fluorouridine; Potency, µM (series often up to 46.1 µM), for inactives: top-dose activity change, negative = inhibition, most hits filed as inhibitors; further: on the % scale 0 is the no-effect control and ±100 the full control effect; nearly all actives have a fitted effect of over 55% in size
#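 5-Fluorouridine DNA damage + compound/DMSO, 2,000 cells/well, 16 h, 37 °C/5% CO2. ONE-Glo, 30 min RT, luminescence. Readout = decrease in reporter signal.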
# NPC1 promoter act – NPC1 promoter activation. Potency, µM (highest dose often 9.22 µM), inactives show at the top dose activation, hits mostly activators. 320,000 compounds, 2.4% hits. Huh7 NPC1 promoter luciferase reporter, 24 h. AID 485313; further: % of control where 0% means no effect; nearly all actives have a fitted effect of over 60% in size
#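 Huh7 cells stably carrying NPC1 promoter–luciferase, plated in Opti-MEM with 10% FBS for 2 h, were exposed to compound in DMSO for 24 h at 37 °C; luciferase reagent was added for 10 min and luminescence read.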
# ELG1 genotox – induces genotoxicity in HEK293T cells with luciferase-tagged ELG1; HEK293T ELG1-luciferase reporter, luminescence, 16 h; Potency, µM (titrated, usually from 46 µM), inactives show at the highest dose activity change, positive = activation, most hits filed as activators; 330,000 compounds, 1.3% hits; further: % of control where 0% means no effect; nearly all actives have a fitted effect of over 60% in size
#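 Genotoxicity was scored as increased ELG1-luciferase reporter signal, measured by ONE-Glo luminescence (30 min, room temperature). Compound or vehicle exposure of the HEK293T reporter cells lasted 16 hr at 37°C.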
# Rab9 promoter act – activates the Rab9 promoter; Huh7 Rab9 promoter-luciferase reporter, luminescence, 24 h; Potency, µM (doses to about 9.22 µM), for the others: at the highest dose activation, negative = inhibition, actives largely listed as activators; 320,000 compounds, 2.8% hits; AID 485297; further: % of control where 0% means no effect; nearly all actives have a fitted effect of over 60% in size
#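 Luciferase signal after 10 min detection reagent at ambient indicates Rab9 promoter upregulation; stably transfected Huh7 cells were treated 24 h with compound in DMSO at 37 °C, 5% CO2.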
# FLuc counter – inhibits or activates purified firefly luciferase, miR-21 counter-screen | P08659 | purified FLuc, Km substrates, luminescence inhibition | Potency, µM (titrated, usually from 57.5 µM), without a hit: top-dose activity change, negative = inhibition, usual class: inhibitors | 360,000 compounds, 6.9% hits | AID 588342;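 further: plate controls were vehicle for no effect and reference inhibitor for full effect; nearly all actives have a fitted effect of over 55% in size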
# Target sequence (P08659 whole entry, looked up): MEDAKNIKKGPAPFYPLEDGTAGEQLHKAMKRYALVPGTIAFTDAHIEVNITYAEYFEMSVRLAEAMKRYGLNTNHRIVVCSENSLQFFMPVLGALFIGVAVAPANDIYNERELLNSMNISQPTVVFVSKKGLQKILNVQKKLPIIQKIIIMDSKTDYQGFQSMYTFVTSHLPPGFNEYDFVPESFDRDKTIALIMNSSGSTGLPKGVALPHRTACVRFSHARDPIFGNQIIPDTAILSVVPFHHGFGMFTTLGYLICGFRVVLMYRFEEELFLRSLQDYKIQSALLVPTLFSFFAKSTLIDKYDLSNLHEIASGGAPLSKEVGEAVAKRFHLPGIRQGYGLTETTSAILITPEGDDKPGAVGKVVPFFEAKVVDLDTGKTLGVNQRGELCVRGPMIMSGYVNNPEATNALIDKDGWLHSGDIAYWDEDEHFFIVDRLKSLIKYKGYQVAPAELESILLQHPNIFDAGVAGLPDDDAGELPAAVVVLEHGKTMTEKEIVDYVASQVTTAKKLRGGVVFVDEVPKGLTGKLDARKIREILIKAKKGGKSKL
#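 Purified P. pyralis luciferase, 10 nM final, with Km-level 10 uM D-luciferin and 10 uM ATP in 50 mM Tris acetate pH 7.5, 10 mM Mg acetate, 0.01% Tween-20, 0.05% BSA; 6-point qHTS titration about 60 µM downward; luminescence read.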
# An asterisk follows results filed as active; ? = inconclusive; / = no result shown. The call rests on the fitted dose curve; in most records, active means well fitted curve in the direction sought with a large enough effect; inconclusive means small, poorly fitted or top-dose-only effect, or another doubt; inactive means no such curve, though single readings can be large; an effect the other way counts as inactive or inconclusive. Potency means the concentration at half of the fitted maximal effect.
SMILES,SMN2 splice up,ELG1 repair inh,NPC1 promoter act,ELG1 genotox,Rab9 promoter act,FLuc counter
Cc1ccc(C(=O)Nc2ccc(C(=O)N/N=C/c3ccccn3)cc2)cc1,/,16.5%,27.3%,-29.0%,?,15.1µM*
CC(=O)c1sc(NC(=O)c2oc3ccc(F)cc3c2C)nc1C,/,?,2.24µM*,18.2%,2.82µM*,1.9µM*
O=C(Oc1cccc2cccnc12)c1cccc([N+](=O)[O-])c1,/,10.9%,-10.3%,-6.1%,-18.1%,-3.6%
O=C(NCCS(=O)(=O)NCCc1ccccc1)c1ccc2c(c1)OCO2,/,?,4.47µM*,2.06µM*,3.16µM*,12µM*
O=C(Nc1cccc(NC(=O)c2nccc3ccccc23)c1)c1ccco1,-7.0%,-12.2%,1.3%,?,2.7%,8.49µM*
Cc1c(C(=O)NCC(c2ccc(Cl)cc2)N2CCOCC2)oc2ccccc12 (configuration not stated),/,/,/,/,/,-14.0%
Cc1cc(C)c(OCC(=O)Nc2ccc3c(c2)OCO3)cc1C,/,?,21.2%,?,27.5%,-15.7%
Cc1ccc(N=Nc2ccc(O)c(/C=N\NC(=O)c3ccc(N)cc3)c2)cc1C,15.2%,-2.2%,1.41µM*,?,2.82µM*,?
COc1ccc(C(=O)/C=C2/C(=O)Nc3ccccc32)cc1,/,?,3.1%,?,-0.2%,2.39µM*
COc1cc(/C=N/NC(=O)COc2cc(C)cc(C)c2)ccc1OS(=O)(=O)c1ccc(C)cc1,-59.6%,?,-9.8%,-5.9%,-8.5%,1.8%
O=C(Nc1ccc(Cn2cccn2)cc1)c1ccc(COc2ccccc2Br)cc1,-42.9%,-19.8%,9.1%,-5.7%,-5.3%,16.9µM*
COc1cccc(NC(=S)NN=C2CCCCCC2)c1,14.1µM*,?,3.55µM*,?,3.16µM*,8.49µM*
Nc1nc2ccccc2n1C(=O)c1cccs1,11.2µM*,?,?,?,0.794µM*,2.69µM*
Cc1ccccc1Nc1c(-c2c[nH]c3ccccc23)nc2ccc(Cl)cn12,17.8%,/,/,/,/,-9.0%
Clc1ccc(/C=N/Nc2nnc(-c3ncc[nH]3)c3ccccc23)cc1,?,0.0%,4.47µM*,-3.7%,2.82µM*,0.849µM*
COC(=O)c1ccccc1NC(=O)c1c(O)c2c([nH]c1=O)CCCC2,9.4%,3.5%,4.0%,1.6%,2.8%,21.3µM*
O=[N+]([O-])c1cc2c(cc1CN1CCN(CCOCCO)CC1)OCO2,/,-7.1%,3.9%,-0.5%,0.1%,1.8%
Cc1nc2ccccc2c(=O)n1NC(=O)C1CCC(C(C)(C)C)CC1 (configuration not stated),-44.4%,-21.1%,-0.3%,-9.6%,0.2%,-1.8%
CCOc1ccc(NC(=O)CN(C)C(=O)CSCc2cccc(C)c2)cc1OCC,/,-17.5%,-5.3%,-2.3%,1.4%,5.6%
COc1ccc(/C=N/NC(=S)SC)cc1OC,-3.5%,13.3%,-3.2%,3.5%,-2.6%,10.7µM*
O=C1c2ccccc2C(=O)N1CCCCN(C(=O)c1cc([N+](=O)[O-])cc([N+](=O)[O-])c1)c1ccc(Cl)cc1,-20.4%,-24.0%,-2.7%,-5.0%,-2.5%,1.5%
O=C(Nc1cccc(-c2cnc3ccccc3n2)c1)c1ccco1,0.3%,?,4.4%,3.7%,3.2%,?
CN1CCN(C(=S)c2ccc(OCC(=O)Nc3cccc(C(F)(F)F)c3)cc2)CC1,-47.0%,18.4µM*,-5.9%,1.1%,-10.3%,-7.5%
CCOC(=O)c1c(C)[nH]c(C(=O)OCC(=O)Nc2cc(Cl)ccc2OC)c1C,5.2%,-4.7%,0.2%,1.7%,2.6%,-1.5%
Cc1ccc(Nc2ccc(N3CCN(C(=O)c4ccc([N+](=O)[O-])cc4)CC3)nn2)cc1,/,/,/,/,/,3.0%
COc1ccc(S(=O)(=O)N2CCSC2c2ccc(OC)c(OC)c2)cc1 (configuration not stated),-5.3%,23.1µM*,1.1%,-10.1%,-7.4%,-3.9%
O=C(N/N=C/c1c[nH]c2ccccc12)c1sc2ccccc2c1Cl,?,?,11.6%,?,?,12µM*
Cc1ccc(NC(=O)C(=S)NCc2ccco2)cc1,17.2%,?,?,?,2.82µM*,6.01µM*
